Compounds without any hit were thinned out: in the full panel of roughly 79,000, 15% have a hit. Active and inactive are the calls of the source. Cut-off read from the data, not from the text of the source: active = growth inhibition above about 70%; inactive = the rest.
Key:
[1] = NCI Yeast Anticancer Drug Screen. Data for the rad52 strain (AID 147);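 note: 0% = growth of vehicle-treated control cultures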; conditions: S. cerevisiae rad52 mutant growth inhibition, active compounds read high
Method in brief: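 Inhibition of yeast growth, referenced to vehicle controls, was the measured output for a strain with defective DNA damage repair.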

[2] = NCI Yeast Anticancer Drug Screen. Data for the wt1 strain (AID 149);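 note: 0% = growth of vehicle-treated wt1 cultures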; conditions: S. cerevisiae wt1 strain (SPY 50644) growth inhibition, active compounds read high
Method in brief: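 Readout: yeast growth inhibition, normalised to vehicle controls, in the wt1 strain exposed to test compounds.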

[3] = NCI Yeast Anticancer Drug Screen. Data for the rad50EPP+ strain (AID 151);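 note: 0% = growth of vehicle-treated control cultures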; conditions: S. cerevisiae rad50 mutant strain, active compounds read high
Method in brief: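 Genetically defined yeast (rad50EPP+, DNA damage repair alteration) is grown with compound, and inhibition of growth is expressed relative to vehicle-treated controls.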

[4] = NCI Yeast Anticancer Drug Screen. Data for the mgt1 strain (AID 153); conditions: S. cerevisiae mgt1 mutant growth inhibition, active compounds read high
Method in brief: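 In the mgt1 strain, test compounds were added and growth inhibition was determined relative to vehicle-treated controls.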

[5] = NCI Yeast Anticancer Drug Screen. Data for the rad50 strain (AID 155);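 note: 0% = growth of vehicle-only cultures of the same strain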; conditions: S. cerevisiae rad50 strain growth inhibition, active compounds read high
Method in brief: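 Compounds were tested on a yeast strain with an engineered DNA damage repair alteration; the reported value is growth inhibition normalised to vehicle treatment.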

[6] = NCI Yeast Anticancer Drug Screen. Data for the mec2-1 strain (AID 157); conditions: S. cerevisiae mec2-1 strain, active compounds read high
Method in brief: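 Each compound was tested on mec2-1 yeast, a strain altered in DNA damage repair or cell cycle control. Growth inhibition is reported relative to vehicle.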

[7] = NCI Yeast Anticancer Drug Screen. Data for the rad14 strain (AID 159);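 note: 0% = growth of vehicle-treated control cultures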; conditions: S. cerevisiae rad14 strain growth inhibition, active compounds read high
Method in brief: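 Compound-treated yeast with a defined DNA-repair lesion; growth inhibition normalised to vehicle-treated cultures.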

[8] = NCI Yeast Anticancer Drug Screen. Data for the sgs1 mgt1 strain (AID 161);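 note: 0% = growth of cultures given vehicle only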; conditions: S. cerevisiae sgs1 mgt1 strain, active compounds read high
Method in brief: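 Genetically altered yeast, compound exposure, growth inhibition relative to vehicle.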

[9] = NCI Yeast Anticancer Drug Screen. Data for the CLN2oe strain (AID 163);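 note: 0% = growth of vehicle-only control cultures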; conditions: S. cerevisiae CLN2oe strain, active compounds read high
Method in brief: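 First, the altered yeast strain was treated with each compound; second, its growth was measured; finally, inhibition was derived by comparison with vehicle controls.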

[10] = NCI Yeast Anticancer Drug Screen. Data for the cln2 rad14 strain (AID 165);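 note: 0% = growth equal to vehicle treated cultures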; conditions: S. cerevisiae cln2 rad14 strain, active compounds read high
Method in brief: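 Test compounds were added to cln2 rad14 yeast cultures; inhibition of growth was then determined by comparison with vehicle treatment.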

[11] = NCI Yeast Anticancer Drug Screen. Data for the bub3 strain (AID 167); conditions: S. cerevisiae bub3 mutant strain, active compounds read high
Method in brief: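 Growth of a checkpoint-deficient yeast mutant is measured after compound exposure. Values represent inhibition relative to vehicle.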

[12] = NCI Yeast Anticancer Drug Screen. Data for the wt2 strain (AID 169);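 note: 0% = growth of vehicle-treated yeast cultures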; conditions: S. cerevisiae wt2 strain growth inhibition, active compounds read high
Method in brief: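 The panel's yeast strains carry defined changes in DNA repair or cell cycle genes. Each strain is grown with compound, and growth loss is scored relative to vehicle.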

[13] = NCI Yeast Anticancer Drug Screen. Data for the mlh1 strain (AID 171);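 note: 0% = growth of vehicle-treated control cultures of the same strain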; conditions: S. cerevisiae mlh1 strain growth inhibition, active compounds read high
Method in brief: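 Inhibition values reflect reduced yeast growth in the presence of compound, referenced to vehicle controls, using a strain chosen for its alteration in DNA repair or cell cycle control.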

[14] = NCI Yeast Anticancer Drug Screen. Data for the sgs1 strain (AID 173);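 note: 0% = growth of vehicle-only control cultures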; conditions: S. cerevisiae sgs1 mutant, active compounds read high
Method in brief: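 Vehicle-treated cultures served as reference for growth inhibition of a yeast strain altered in DNA damage repair or cell cycle control after compound exposure.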

[15] = NCI Yeast Anticancer Drug Screen. Data for the mlh1 rad18 strain (AID 175); conditions: S. cerevisiae mlh1 rad18 strain growth inhibition, active compounds read high
Method in brief: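 Inhibition values reflect reduced growth of mutant yeast versus vehicle-treated controls following compound exposure; the mutations affect DNA damage repair.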

[16] = NCI Yeast Anticancer Drug Screen. Data for the rad18 strain (AID 177); conditions: S. cerevisiae rad18 mutant growth inhibition, active compounds read high
Method in brief: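 Steps: expose repair-mutant yeast to compound; measure growth; express as inhibition relative to vehicle control.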

[17] = at 5.0 µM (retest, dose inferred, filed as 0.5)
[18] = at 50.0 µM (retest, dose inferred, filed as 5.0)

Measured: growth inhibition

CCCC/C=C/C(C)(C(=O)OCC)C(=O)OCC
active: [15]; [18] 81% | [15]; at 50.0 µM 70.2%
inactive: [1]; at 1.2 µM -5% | [1]; at 3.7 µM -5% | [1]; at 11.0 µM -1% | [1]; at 33.0 µM 4% | [1]; at 100.0 µM 22% | [2]; at 1.2 µM -5% | [2]; at 3.7 µM -5% | [2]; at 11.0 µM -5% | [2]; at 33.0 µM -7% | [2]; at 100.0 µM 3% | [3]; at 1.2 µM -3% | [3]; at 3.7 µM 0% | [3]; at 11.0 µM 4% | [3]; at 33.0 µM 9% | [3]; at 100.0 µM 16% | [4]; at 1.2 µM -4% | [4]; at 3.7 µM -4% | [4]; at 11.0 µM -4% | [4]; at 33.0 µM -2% | [4]; at 100.0 µM 16% | [5]; at 1.2 µM -6% | [5]; at 3.7 µM -5% | [5]; [17] 10% | [5]; at 11.0 µM -1% | [5]; at 33.0 µM 0% | [5]; [18] 8% | [5]; at 50.0 µM -6.4% | [5]; at 100.0 µM 19% | [6]; at 1.2 µM -2% | [6]; at 3.7 µM -4% | [6]; [17] 3% | [6]; at 11.0 µM -1% | [6]; at 33.0 µM 5% | [6]; [18] 16% | [6]; at 50.0 µM 26.9% | [6]; at 100.0 µM 25% | [7]; at 1.2 µM -5% | [7]; at 3.7 µM -5% | [7]; at 11.0 µM -1% | [7]; at 33.0 µM 3% | [7]; at 100.0 µM 15% | [8]; [17] 0% | [8]; [18] 51% | [8]; at 50.0 µM 37.6% | [9]; at 1.2 µM -3% | [9]; at 3.7 µM -7% | [9]; at 11.0 µM -8% | [9]; at 33.0 µM -1% | [9]; at 100.0 µM 12% | [10]; [17] -6% | [10]; [18] 32% | [10]; at 50.0 µM 58.5% | [11]; at 1.2 µM -6% | [11]; at 3.7 µM -5% | [11]; [17] -2% | [11]; at 11.0 µM -6% | [11]; at 33.0 µM -1% | [11]; [18] 12% | [11]; at 50.0 µM 67.8% | [11]; at 100.0 µM 19% | [12]; at 1.2 µM -4% | [12]; at 3.7 µM -4% | [12]; at 11.0 µM -6% | [12]; at 33.0 µM -4% | [12]; at 100.0 µM 14% | [13]; at 1.2 µM -4% | [13]; at 3.7 µM -3% | [13]; at 11.0 µM -1% | [13]; at 33.0 µM 5% | [13]; at 100.0 µM 29% | [14]; at 1.2 µM -3% | [14]; at 3.7 µM -1% | [14]; at 11.0 µM 3% | [14]; at 33.0 µM 6% | [14]; at 100.0 µM 38% | [15]; [17] 11% | [16]; at 1.2 µM -4% | [16]; at 3.7 µM 1% | [16]; at 11.0 µM 6% | [16]; at 33.0 µM 13% | [16]; at 100.0 µM 35%

Reference: PubChem BioAssay (NCI)
